For part of these data: Entries with a potency or affinity are not part of this list.

For test [1], the system named is Staphylococcus aureus. Nature of the test: Antibacterial activity against Staphylococcus aureus MRSA ATCC 43300 (CO-ADD:GP_020); MIC in CAMBH media using NBS plates, by Resazurin F(560/590). In kind it is functional. The conditions noted are these: Concentration 20 uM, ASSAY_TEST Inhibition of Bacterial Growth, detection method Resazurin, Fluorescence (ex560/em590), MEDIA CAMHB, plate type 384well, CORNING #3640, time 18 hr. (In general: The colour change of resazurin is a common sign of viable cells or microbes.)

For test [2], the system named is Acinetobacter baumannii. Nature of the test: Antibacterial activity against Acinetobacter baumannii ATCC 19606 (CO-ADD:GN_034); MIC in CAMBH media using NBS plates, by Resazurin F(560/590). In kind it is functional. The conditions noted are these: Concentration 20 uM, ASSAY_TEST Inhibition of Bacterial Growth, detection method Resazurin, Fluorescence (ex560/em590), MEDIA CAMHB, plate type 384well, CORNING #3640, time 18 hr.

The subject of test [3] is Escherichia coli. Nature of the test: Antibacterial activity against Escherichia coli ATCC 25922 (CO-ADD:GN_001); MIC in CAMBH media using NBS plates, by Resazurin F(560/590). Format: functional. To be noted: Concentration 20 uM, ASSAY_TEST Inhibition of Bacterial Growth, detection method Resazurin, Fluorescence (ex560/em590), MEDIA CAMHB, plate type 384well, CORNING #3640, time 18 hr.

The test system of test [4] is Klebsiella pneumoniae. To be noted: Concentration 20 uM; ASSAY_TEST Inhibition of Bacterial Growth; detection method Absorption (OD600); MEDIA CAMHB; plate type 384well; NBS; CORNING #3640; time 18 hr.
Test [5] concerns Candida albicans. To be noted: 20 µM.
Test [6] has as its system Cryptococcus neoformans. The conditions noted are these: Concentration 20 uM; ASSAY_TEST Inhibition of Fungal Growth; detection method Resazurin; Absorption (OD600-OD570); plate type 384well; NBS; CORNING #3640.

As a reminder, the Inhibition is the change of the read-out against control, counted positive when it falls. As for `Cc1c2cnccc2c(C)c2c1c1ccccc1n2CCOC(=O)c1ccccc1`, the Inhibition in test [1] is -1.71%; in test [2], 14.72%; in test [3], 4.49%; in test [4], 5.61%; in test [5] it was 22.1%; in test [6], -19.42%.
On to `Cn1ncc2c(Nc3ccc(Br)cc3)nc(Nc3ccc(Br)cc3)nc21`, for which the Inhibition in test [1] was 3.19%; in test [2] it was -7.92%; in test [3] it was 12.54%; in test [4], 2.31%; in test [5] it was -0.11%; in test [6], -3.38%.
`C(=C\c1ccc(/C=C/c2ccccc2)nn1)/c1ccccc1`: the Inhibition in test [1] was 12.1%; in test [2], 11.6%; in test [3] it was 2.44%; in test [4] it was 18.32%; in test [5] it was 0.82%; in test [6] it was -5.49%.
Consider `Cn1c2c(c(=O)n(C)c1=O)NC1(N2)C(=O)Nc2ccccc21` (configuration not stated), for which the Inhibition in test [1] was 7.94%; in test [2] it was -15.14%; in test [3], 2.31%; in test [4] it was 1.11%; in test [5], 4.78%; in test [6] it was -2.52%.
`CCN(CC)CCN1c2ccccc2Sc2ccc3ccccc3c21`: the Inhibition in test [1] is 2.63%; in test [2] it was -0.08%; in test [3], 11.87%; in test [4], 8.87%; in test [5], 0.24%; in test [6], -5.58%.
Regarding `COc1cc2c(c(OC)c1O)C(=O)CO2`, the Inhibition in test [1] was -11.73%; in test [2], -8.29%; in test [3], -0.75%; in test [4], 1.47%; in test [5] it was 3.59%; in test [6] it was -3.51%.
As to `C[C@]12CC[C@@H]3c4ccc(OCC(=O)O)cc4CC[C@H]3[C@@H]1CCC2=O`, the Inhibition in test [1] is 9.17%; in test [2], -16.81%; in test [3], 9.71%; in test [4] it was 8.63%; in test [5], 3.7%; in test [6], -16.24%.
`COc1cc(/C=N/N=c2\[nH]c3c(=O)n(C)c(=O)n(C)c3[nH]2)ccc1O`: the Inhibition in test [1] is 15.24%; in test [2], -6.89%; in test [3], 14.34%; in test [4], -8.37%; in test [5], 48.3%; in test [6], 33.61%.
`O=C(Nc1cc(-c2ccccc2)[nH]n1)c1ccc(Cl)cc1`: the Inhibition was 11.18% in test [1]; -15.73% in test [2]; 6.31% in test [3]; 6.21% in test [4]; 8.34% in test [5]; -8.44% in test [6].
With `Cn1c(=O)c2nc(SCc3ccccn3)[nH]c2n(C)c1=S`, the Inhibition in test [1] was 8.4%; in test [2], 9.84%; in test [3], -0.48%; in test [4], 14.94%; in test [5] it was 0.94%; in test [6], -2.39%.
Regarding `O=C(O)c1ccccc1C(=O)Nc1cccc([N+](=O)[O-])c1`, the Inhibition in test [1] was -4.11%; in test [2], -9.98%; in test [3] it was -2.38%; in test [4], 3.82%; in test [5], 3.86%; in test [6], -3.03%.
For the compound `CC(=O)OC1CCC2(C)C(=CCC3C2CCC2(C)C3CC3OC4(CCC(C)CN4)C(C)C32)C1` (configuration not stated), the Inhibition in test [1] is -5.01%; in test [2] it was -6.15%; in test [3] it was 18.44%; in test [4], 9.38%; in test [5], 6.33%; in test [6], 14.75%.
Take `CC(=O)O.N=c1ccn2c(n1)OC1C(O)C(CO)OC12` (configuration not stated): the Inhibition was 0.21% in test [1]; -10.07% in test [2]; 8.11% in test [3]; 17.17% in test [4]; -0.52% in test [5]; -12.02% in test [6].
Take `CC(=O)N1C(=O)C2(NCC(C)N2)c2ccccc21` (configuration not stated): the Inhibition in test [1] was 7.15%; in test [2], -16.52%; in test [3], 6.45%; in test [4], 10.18%; in test [5] it was 2.13%; in test [6], -1.95%.
`CSC1=NC=C(C#N)C2=NC(c3ccc(Cl)cc3)NN12` (configuration not stated): the Inhibition was -1.38% in test [1]; 5.14% in test [2]; -2.57% in test [3]; 11.21% in test [4]; 1.44% in test [5]; 39.9% in test [6].
Turning to `COc1cccc(NC(S)=Nc2ccc(O)cc2)c1`, the Inhibition is -0.11% in test [1]; -11.24% in test [2]; 8.79% in test [3]; 5.3% in test [4]; 8.24% in test [5]; -9.84% in test [6].
As for `CCOc1ccc(NC(=O)Nc2cc(C(C)C)c(O)cc2C)cc1`, the Inhibition in test [1] is 12.02%; in test [2] it was -0.68%; in test [3], -2.75%; in test [4], 20.87%; in test [5], 4.16%; in test [6], -21.1%.
Take `CC(=O)c1cc(O)c2ccccc2c1O`: the Inhibition in test [1] is 4.01%; in test [2] it was -14.11%; in test [3], 0.42%; in test [4] it was 7.57%; in test [5] it was 24.1%; in test [6], 6.09%.
As to `CC1(C)N=C(N)N=C(NCCCOc2ccc([N+](=O)[O-])cc2)N1.CCS(=O)(=O)O`, the Inhibition is 25.11% in test [1]; -9.38% in test [2]; 11.82% in test [3]; 18.17% in test [4]; -1.81% in test [5]; -10.08% in test [6].
With `Cc1cc(C)n2c(C)nnc2c1`, the Inhibition in test [1] was -1.68%; in test [2], -10.08%; in test [3], 5.69%; in test [4], 10.38%; in test [5] it was -0.15%; in test [6] it was -3%.
Take `Nc1ccc(Br)cc1Br`: the Inhibition is 10.2% in test [1]; 5.55% in test [2]; 2.13% in test [3]; 7.43% in test [4]; 6.15% in test [5]; -7% in test [6].
`O=C1c2cccc(Sc3ccccc3)c2C(=O)c2c(Sc3ccccc3)cccc21`: the Inhibition in test [1] was 13.79%; in test [2], -8.62%; in test [3], 22.23%; in test [4] it was 3.23%; in test [5], 0.05%; in test [6] it was -7.69%.
